Assays:
Assay in all cases: growth inhibition (% activity, log2 RLU normalised to DMSO / staurosporine); higher = more growth inhibition
Settings in all cases: 33 µM
[1] = tested on: DIPGX29 (H3.3 K27M diffuse intrinsic pontine glioma line)
Method in brief: (§1)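 In triplicate, pHGG cell lines and H9-derived neural stem cells were treated for 7 days at 37 °C, 5% CO2 with approved drugs at a single final concentration of about 33 μM, added by pin tool. CellTiter-Glo luminescence, after log2 transformation, was normalised on each plate to % activity between solvent and positive control wells. Growth inhibition is reported as the median across replicates.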

[2] = tested on: DIPGX37 (H3.3 K27M diffuse intrinsic pontine glioma line)
Method in brief: as §1

[3] = tested on: DIPGX7 (H3.3 K27M diffuse intrinsic pontine glioma line)
Method in brief: as §1

[4] = tested on: DIPGX9 (diffuse intrinsic pontine glioma line)
Method in brief: as §1

[5] = tested on: HGGX39 (paediatric high-grade glioma line)
Method in brief: as §1

[6] = tested on: HGGX6 (H3.3 G34R paediatric high-grade glioma line)
Method in brief: as §1

[7] = tested on: HNSC
Method in brief: as §1

[8] = tested on: SUDIPGIV (diffuse intrinsic pontine glioma line)
Method in brief: as §1

[9] = tested on: SUDIPGVI (diffuse intrinsic pontine glioma line)
Method in brief: as §1

[10] = tested on: SUDIPGXIII (diffuse intrinsic pontine glioma line)
Method in brief: as §1

| SMILES | growth inhibition [1] [%] | growth inhibition [2] [%] | growth inhibition [3] [%] | growth inhibition [4] [%] | growth inhibition [5] [%] | growth inhibition [6] [%] | growth inhibition [7] [%] | growth inhibition [8] [%] | growth inhibition [9] [%] | growth inhibition [10] [%] |
| --- | --- | --- | --- | --- | --- | --- | --- | --- | --- | --- |
| CCCN1C[C@H](CSC)C[C@@H]2c3cccc4[nH]cc(c34)C[C@H]21 | -0.00648 | -1.76 | -0.373 | -0.427 | 1.29 | 2.2 | -2.99 | 0.236 | 0.348 | -3.14 |
| CC(=O)OC1CN2CCC1CC2 (stereo not given) | -0.533 | 1.16 | 0.391 | 1.28 | 1.15 | -1.32 | 2.31 | -0.883 | 1.26 | 0.846 |
| OC(c1ccccc1)(c1ccccc1)C1CCNCC1 | 0.581 | -0.7 | -0.982 | -0.0248 | -0.475 | 0.616 | -1.42 | -1.01 | 0.144 | 1.52 |
| CC[C@@]1(O)C(=O)OCc2c1cc1n(c2=O)Cc2cc3ccccc3nc2-1 | 11.8 | -1.33 | 11.4 | 14.7 | 39.5 | 13.4 | 65.8 | 46.6 | 2.42 | 2.77 |
| O=S(=O)(F)Cc1ccccc1 | 0.493 | -0.634 | -0.837 | -0.877 | -0.194 | -1.52 | -0.438 | -0.0165 | 1.21 | 0.305 |
| CN(C)[C@@H]1C(=O)C(C(N)=O)=C(O)[C@@]2(O)C(=O)C3=C(O)c4c(O)ccc(Cl)c4[C@@](C)(O)[C@H]3C[C@@H]12 | 3.18 | 4.29 | 3.71 | 3.16 | 4.59 | 3.5 | 2.92 | 2.12 | 3.1 | -1.15 |
| CCC(COC(=O)c1cc(OC)c(OC)c(OC)c1)(c1ccccc1)N(C)C (stereo not given) | 7.04 | -5.85 | 26.9 | 2.8 | 7.48 | 5.32 | 52.1 | 23.2 | -0.409 | -13.6 |
| O=C1CC[C@@]2(O)[C@H]3Cc4ccc(O)c5c4[C@@]2(CCN3CC2CC2)[C@H]1O5 | 1.67 | 1.95 | 2.36 | 2.58 | 3.26 | 2.55 | 3.56 | 1.52 | 3.67 | -0.861 |
| N.N.[Cl][Pt][Cl] | -1.13 | 0.384 | 0.191 | 0.402 | -0.146 | -3.02 | -5.11 | -3 | -1.15 | 1.82 |
| CCC1(C)CC(=O)NC(=O)C1 | -3.05 | -2.24 | 4.09 | -2.78 | -4.36 | -4.73 | 7 | -2.82 | -6.09 | -0.846 |
| CC(O)(CS(=O)(=O)c1ccc(F)cc1)C(=O)Nc1ccc(C#N)c(C(F)(F)F)c1 (stereo not given) | 0.345 | -1.44 | 1.23 | 0.462 | 1.55 | 0.395 | -0.177 | -0.994 | 2.38 | 1.16 |
| O=C(O)c1nn(Cc2ccc(Cl)cc2Cl)c2ccccc12 | 1.18 | 2.18 | 1.47 | -0.0993 | 1.2 | -0.667 | 30.5 | 3.06 | -3.75 | -0.117 |
| C[C@@H]1O[C@@H](O[C@H]2C[C@@H](O)[C@]3(CO)[C@H]4[C@H](O)C[C@]5(C)[C@@H](C6=CC(=O)OC6)CC[C@]5(O)[C@@H]4CC[C@]3(O)C2)[C@H](O)[C@H](O)[C@H]1O | 41.5 | 21.1 | 60.7 | 26.1 | 54.5 | 51.4 | 59.4 | 60.1 | 37.7 | 45.3 |
| C[C@]12CC[C@H]3[C@@H](CC[C@@]45O[C@@H]4C(O)=C(C#N)C[C@]35C)[C@@H]1CC[C@@H]2O | 0.975 | -2.98 | 3.34 | -0.94 | 3.74 | 0.2 | -3.23 | -0.766 | -0.488 | -1.34 |
| Cc1cc(C(C#N)c2ccc(Cl)cc2)c(Cl)cc1NC(=O)c1cc(I)cc(I)c1O (stereo not given) | -4.52 | -1.84 | -0.384 | -2.01 | -0.728 | -4.74 | 4.96 | -0.00583 | -3.36 | 3.29 |
| Cc1c(N)nc(C(CC(N)=O)NCC(N)C(N)=O)nc1C(=O)NC(C(=O)NC(C)C(O)C(C)C(=O)NC(C(=O)NCCc1nc(-c2nc(C(=O)NCCC[S+](C)C)cs2)cs1)C(C)O)C(O[C@@H]1O[C@@H](CO)[C@@H](O)[C@H](O)[C@@H]1O[C@H]1O[C@H](CO)[C@@H](O)[C@H](OC(N)=O)[C@@H]1O)c1cnc[nH]1 (stereo not given in full) | 3.71 | 5.42 | 1.63 | 17.8 | 8.29 | 4.24 | 56.5 | 32.5 | 1.68 | 4.14 |
| C=C(C)[C@@H]1[C@H]2OC(=O)[C@@H]1[C@]1(O)C[C@H]3O[C@]34C(=O)O[C@H]2[C@]14C | -0.435 | 1.09 | -0.608 | 0.386 | 1.14 | 0.986 | -1.08 | -0.711 | 2.74 | 0.384 |
| CCC1(c2ccc(N)cc2)CCC(=O)NC1=O (stereo not given) | -0.867 | 0.792 | 0.848 | 0.885 | 1.68 | 2.54 | -1.67 | -1.8 | 0.634 | -0.67 |
| CNC(=O)Oc1ccc2c(c1)[C@]1(C)CCN(C)[C@@H]1N2C | -0.0328 | 2.09 | -0.713 | -0.267 | -1.19 | 1.68 | -0.354 | -0.781 | 2.19 | 1.12 |

Source: the supplement of paper PMC8253809
